# Results: article PMC7862700, “An all-to-all approach to the identification of sequence-specific readers for epigenetic DNA modifications on cytosine”
# Columns and labels:
# Assay in all cases: DAPPL (digital affinity profiling via proximity ligation, sequencing); 10 mM Tris-HCl pH 7.5, 50 mM NaCl, 1 mM DTT, 4% glycerol, room temperature, 30 min; GST-TFs on glutathione beads, 16-mer random dsDNA library, 0.1% formaldehyde crosslink after washing; high values mean tight binding
# Conditions in all cases: protein: recombinant; tags: N-terminal GST; dsDNA, one strand shown
# [1] = target: T1, ELK1 (Homo sapiens, UniProt P19419 1-428)
# T1 sequence: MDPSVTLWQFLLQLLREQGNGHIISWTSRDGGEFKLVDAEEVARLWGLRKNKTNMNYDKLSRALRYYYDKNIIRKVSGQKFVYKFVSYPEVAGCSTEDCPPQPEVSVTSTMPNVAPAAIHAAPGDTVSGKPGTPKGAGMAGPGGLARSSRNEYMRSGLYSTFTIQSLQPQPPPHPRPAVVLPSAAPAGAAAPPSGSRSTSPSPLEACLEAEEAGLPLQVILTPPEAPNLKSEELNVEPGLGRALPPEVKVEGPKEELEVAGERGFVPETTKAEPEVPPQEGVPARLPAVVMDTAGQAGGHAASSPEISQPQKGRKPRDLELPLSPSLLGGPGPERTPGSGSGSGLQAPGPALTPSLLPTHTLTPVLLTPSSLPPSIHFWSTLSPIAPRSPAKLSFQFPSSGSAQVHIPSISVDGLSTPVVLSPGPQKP
# In short: (§1)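 Pools were built from human transcription factors expressed in yeast as GST fusions, captured on glutathione beads and DNA-barcoded, along with a tag-only sample. Incubation with 200 nmole of a 16-mer random double-stranded DNA library lasted 30 min at room temperature in Tris/NaCl/DTT/glycerol buffer, and was followed by washing, 0.1% formaldehyde crosslinking, proximity ligation, PCR amplification and Illumina NextSeq500 sequencing. Binding signal is the quotient of each hexamer's read frequency for a factor and its frequency for the tag-only sample.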
# [2] = target: ELF1 (Homo sapiens, UniProt P32519 1-619)
# Sequence of ELF1 (P32519 whole entry): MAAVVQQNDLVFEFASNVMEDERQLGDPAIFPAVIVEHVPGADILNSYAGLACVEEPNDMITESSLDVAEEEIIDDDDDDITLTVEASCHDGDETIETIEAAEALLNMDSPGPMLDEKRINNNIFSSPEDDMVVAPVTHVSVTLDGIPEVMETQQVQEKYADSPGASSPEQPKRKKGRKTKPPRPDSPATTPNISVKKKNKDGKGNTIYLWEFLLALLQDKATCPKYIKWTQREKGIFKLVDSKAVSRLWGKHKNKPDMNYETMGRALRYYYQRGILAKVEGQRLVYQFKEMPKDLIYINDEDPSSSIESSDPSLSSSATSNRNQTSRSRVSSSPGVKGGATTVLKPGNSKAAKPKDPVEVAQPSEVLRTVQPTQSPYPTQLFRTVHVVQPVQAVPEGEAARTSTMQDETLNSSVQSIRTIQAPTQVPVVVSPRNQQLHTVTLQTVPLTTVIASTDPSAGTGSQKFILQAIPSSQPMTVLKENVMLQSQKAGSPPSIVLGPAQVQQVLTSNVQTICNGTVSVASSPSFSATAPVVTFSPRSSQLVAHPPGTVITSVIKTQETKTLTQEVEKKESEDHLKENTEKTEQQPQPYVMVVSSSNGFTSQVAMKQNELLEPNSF
# In short: as §1
# [3] = target: T2, ELK3 (Homo sapiens, UniProt P41970 1-407)
# T2 sequence: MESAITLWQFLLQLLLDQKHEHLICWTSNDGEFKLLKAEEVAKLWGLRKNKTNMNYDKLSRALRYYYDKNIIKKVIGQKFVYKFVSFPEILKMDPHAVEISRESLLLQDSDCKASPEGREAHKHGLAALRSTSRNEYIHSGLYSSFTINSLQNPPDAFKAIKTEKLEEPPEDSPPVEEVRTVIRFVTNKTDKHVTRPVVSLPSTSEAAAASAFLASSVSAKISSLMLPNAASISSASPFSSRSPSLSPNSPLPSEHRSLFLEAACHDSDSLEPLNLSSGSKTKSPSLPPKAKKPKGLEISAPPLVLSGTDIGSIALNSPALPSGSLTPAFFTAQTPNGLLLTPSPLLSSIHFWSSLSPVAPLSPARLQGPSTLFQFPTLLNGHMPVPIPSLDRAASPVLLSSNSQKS
# In short: as §1
# [4] = target: T3, FEV (Homo sapiens, UniProt Q99581 1-238)
# T3 sequence: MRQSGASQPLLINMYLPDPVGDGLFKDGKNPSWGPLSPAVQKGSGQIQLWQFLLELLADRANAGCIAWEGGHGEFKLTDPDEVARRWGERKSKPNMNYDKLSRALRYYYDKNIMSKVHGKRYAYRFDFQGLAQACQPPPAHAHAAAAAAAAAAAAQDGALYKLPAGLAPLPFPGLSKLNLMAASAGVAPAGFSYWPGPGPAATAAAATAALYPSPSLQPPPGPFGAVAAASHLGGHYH
# In short: as §1
# [5] = target: T4, SPIC (Homo sapiens, UniProt Q8N5J4 1-248)
# T4 sequence: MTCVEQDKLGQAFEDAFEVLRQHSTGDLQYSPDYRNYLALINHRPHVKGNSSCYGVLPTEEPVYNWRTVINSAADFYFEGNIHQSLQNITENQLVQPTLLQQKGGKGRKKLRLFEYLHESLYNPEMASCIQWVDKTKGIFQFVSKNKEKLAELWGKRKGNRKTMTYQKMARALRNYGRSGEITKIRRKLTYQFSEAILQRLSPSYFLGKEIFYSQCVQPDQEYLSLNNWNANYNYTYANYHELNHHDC
# In short: as §1
# [6] = target: T5, ELF3 (Homo sapiens, UniProt P78545 1-371)
# T5 sequence: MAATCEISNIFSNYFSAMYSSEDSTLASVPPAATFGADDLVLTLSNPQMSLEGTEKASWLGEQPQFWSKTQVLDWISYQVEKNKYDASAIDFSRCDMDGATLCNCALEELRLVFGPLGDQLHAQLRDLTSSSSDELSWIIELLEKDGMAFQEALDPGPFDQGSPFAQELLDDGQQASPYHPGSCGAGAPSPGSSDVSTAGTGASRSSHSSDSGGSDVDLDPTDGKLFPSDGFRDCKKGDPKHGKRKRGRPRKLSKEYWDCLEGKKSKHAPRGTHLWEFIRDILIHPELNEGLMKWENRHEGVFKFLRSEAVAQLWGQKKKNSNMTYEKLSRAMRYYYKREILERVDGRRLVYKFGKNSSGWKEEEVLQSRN
# In short: as §1
# [7] = target: T6, ETV3L (Homo sapiens, UniProt Q6ZN32 1-361)
# T6 sequence: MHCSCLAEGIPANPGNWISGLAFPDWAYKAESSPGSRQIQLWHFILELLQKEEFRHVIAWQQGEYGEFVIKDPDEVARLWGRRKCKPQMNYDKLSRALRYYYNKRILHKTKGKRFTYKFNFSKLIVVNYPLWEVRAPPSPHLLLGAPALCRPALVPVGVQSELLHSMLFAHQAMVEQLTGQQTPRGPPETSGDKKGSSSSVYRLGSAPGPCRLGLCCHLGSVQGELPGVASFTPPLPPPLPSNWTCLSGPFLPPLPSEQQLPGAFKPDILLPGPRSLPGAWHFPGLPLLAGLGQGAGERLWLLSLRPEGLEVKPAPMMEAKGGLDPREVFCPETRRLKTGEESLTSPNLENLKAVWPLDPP
# In short: as §1
# [8] = target: T7, ETV3 (Homo sapiens, UniProt P41162-2 1-143)
# T7 sequence: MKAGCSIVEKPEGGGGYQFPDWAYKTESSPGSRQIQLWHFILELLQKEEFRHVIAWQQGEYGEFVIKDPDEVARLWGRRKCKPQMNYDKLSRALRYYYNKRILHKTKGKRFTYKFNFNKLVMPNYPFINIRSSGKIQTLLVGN
# In short: as §1
# [9] = target: ETV6 (Homo sapiens, UniProt P41212 1-452)
# Sequence of ETV6 (P41212 whole entry): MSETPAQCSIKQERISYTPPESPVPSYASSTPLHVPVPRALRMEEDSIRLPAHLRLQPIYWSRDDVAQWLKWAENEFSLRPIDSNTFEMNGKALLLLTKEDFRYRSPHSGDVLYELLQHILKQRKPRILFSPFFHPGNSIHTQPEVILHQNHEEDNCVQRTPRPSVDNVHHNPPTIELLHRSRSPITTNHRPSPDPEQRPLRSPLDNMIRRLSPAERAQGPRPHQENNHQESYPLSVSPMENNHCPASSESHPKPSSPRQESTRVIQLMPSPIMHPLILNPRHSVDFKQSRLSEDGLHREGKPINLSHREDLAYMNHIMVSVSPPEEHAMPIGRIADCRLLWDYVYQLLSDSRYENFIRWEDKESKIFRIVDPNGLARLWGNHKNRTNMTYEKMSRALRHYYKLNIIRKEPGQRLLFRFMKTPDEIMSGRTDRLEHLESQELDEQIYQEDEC
# In short: as §1
# [10] = target: SPI1 (Homo sapiens, UniProt P17947 1-270)
# In short: as §1
# [11] = target: ETV1 (Homo sapiens, UniProt P50549 1-477)
# Sequence of ETV1 (P50549 whole entry): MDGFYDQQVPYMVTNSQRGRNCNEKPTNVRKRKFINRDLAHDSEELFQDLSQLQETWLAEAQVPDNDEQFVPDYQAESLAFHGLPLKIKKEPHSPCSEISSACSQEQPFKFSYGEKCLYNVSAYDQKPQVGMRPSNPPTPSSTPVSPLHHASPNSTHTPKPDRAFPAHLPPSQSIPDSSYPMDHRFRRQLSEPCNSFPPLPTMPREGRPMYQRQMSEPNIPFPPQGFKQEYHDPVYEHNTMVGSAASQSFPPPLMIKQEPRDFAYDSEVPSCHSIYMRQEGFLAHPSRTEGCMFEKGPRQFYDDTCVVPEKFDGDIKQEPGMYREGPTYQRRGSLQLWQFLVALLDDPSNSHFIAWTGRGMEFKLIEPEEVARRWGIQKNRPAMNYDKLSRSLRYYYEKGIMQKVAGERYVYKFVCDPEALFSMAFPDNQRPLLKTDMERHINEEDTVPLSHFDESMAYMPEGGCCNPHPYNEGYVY
# In short: as §1
# [12] = target: T8, SPDEF (Homo sapiens, UniProt O95238 1-335)
# T8 sequence: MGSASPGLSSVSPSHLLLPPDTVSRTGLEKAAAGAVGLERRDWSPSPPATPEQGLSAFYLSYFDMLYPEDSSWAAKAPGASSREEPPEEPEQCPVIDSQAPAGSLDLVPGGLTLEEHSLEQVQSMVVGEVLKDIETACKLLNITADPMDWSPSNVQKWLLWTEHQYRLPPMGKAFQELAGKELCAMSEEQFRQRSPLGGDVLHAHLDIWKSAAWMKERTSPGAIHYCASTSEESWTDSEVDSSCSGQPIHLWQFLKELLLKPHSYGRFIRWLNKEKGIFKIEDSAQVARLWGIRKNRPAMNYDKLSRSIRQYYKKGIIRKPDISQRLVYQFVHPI
# In short: as §1
# [13] = target: T9, GABPA (Homo sapiens, UniProt Q06546 1-454)
# T9 sequence: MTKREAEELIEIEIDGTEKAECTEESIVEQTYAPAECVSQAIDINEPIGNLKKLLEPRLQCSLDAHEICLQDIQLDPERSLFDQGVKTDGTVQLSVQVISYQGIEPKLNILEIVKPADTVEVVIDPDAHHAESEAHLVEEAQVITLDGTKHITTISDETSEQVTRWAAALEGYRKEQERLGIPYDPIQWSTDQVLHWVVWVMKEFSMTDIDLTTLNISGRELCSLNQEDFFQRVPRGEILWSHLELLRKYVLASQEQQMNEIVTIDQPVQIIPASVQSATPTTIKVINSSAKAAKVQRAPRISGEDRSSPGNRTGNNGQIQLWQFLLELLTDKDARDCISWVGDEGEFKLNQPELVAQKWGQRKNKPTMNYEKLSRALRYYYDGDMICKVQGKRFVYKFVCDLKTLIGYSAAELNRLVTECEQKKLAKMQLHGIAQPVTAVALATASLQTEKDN
# In short: as §1
# [14] = target: T10, ELF5 (Homo sapiens, UniProt Q9UKW6-2 1-255)
# T10 sequence: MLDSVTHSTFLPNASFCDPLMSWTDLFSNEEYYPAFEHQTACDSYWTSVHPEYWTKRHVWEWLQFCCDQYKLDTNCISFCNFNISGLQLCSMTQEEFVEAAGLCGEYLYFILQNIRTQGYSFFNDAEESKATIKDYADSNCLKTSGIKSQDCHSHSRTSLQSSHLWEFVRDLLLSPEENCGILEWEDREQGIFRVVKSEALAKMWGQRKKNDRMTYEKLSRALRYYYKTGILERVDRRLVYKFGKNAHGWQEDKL
# In short: as §1
Sequence,binding signal [1],binding signal [2],binding signal [3],binding signal [4],binding signal [5],binding signal [6],binding signal [7],binding signal [8],binding signal [9],binding signal [10],binding signal [11],binding signal [12],binding signal [13],binding signal [14]
GGTTAC,"1.05 fold enrichment (6-mer frequency, TF over GST control)","1.01 fold enrichment (6-mer frequency, TF over GST control)","1.04 fold enrichment (6-mer frequency, TF over GST control)","1 fold enrichment (6-mer frequency, TF over GST control)","1.05 fold enrichment (6-mer frequency, TF over GST control)","1.07 fold enrichment (6-mer frequency, TF over GST control)","1.01 fold enrichment (6-mer frequency, TF over GST control)","1.01 fold enrichment (6-mer frequency, TF over GST control)","1.02 fold enrichment (6-mer frequency, TF over GST control)",,,,,
CACGGC,,"1.04 fold enrichment (6-mer frequency, TF over GST control)",,,"1.03 fold enrichment (6-mer frequency, TF over GST control)",,"1.07 fold enrichment (6-mer frequency, TF over GST control)",,"1.05 fold enrichment (6-mer frequency, TF over GST control)","1.01 fold enrichment (6-mer frequency, TF over GST control)","1 fold enrichment (6-mer frequency, TF over GST control)","1.03 fold enrichment (6-mer frequency, TF over GST control)",,
ATGAGG,,,,,"1.06 fold enrichment (6-mer frequency, TF over GST control)","1.17 fold enrichment (6-mer frequency, TF over GST control)",,"1.01 fold enrichment (6-mer frequency, TF over GST control)",,"1.4 fold enrichment (6-mer frequency, TF over GST control)","1.01 fold enrichment (6-mer frequency, TF over GST control)",,"1.03 fold enrichment (6-mer frequency, TF over GST control)","1.11 fold enrichment (6-mer frequency, TF over GST control)"
